# Screening results deposited in PubChem BioAssay by National Center for Advancing Translational Sciences (NCATS).
# HT1080 IDH1KD tx: qHTS for induction of synthetic lethality in tumor cells producing 2HG: qHTS for the HT-1080-IDH1KD cell line; HT-1080 IDH1 knockdown viability, ATP luminescence, 48 h; Potency, µM (highest dose often 46.1 µM), for the others: at the highest dose activity, negative = toxicity, hits mostly cytotoxic; AID 686971, 2013; 360,000 tested, 2% active;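 also: potency is read from the fitted curve at half-maximal effect; 0% = DMSO wells and -100% = cell-free medium wells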
#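 In this qHTS, HT-1080 cells depleted of IDH1 are exposed for 48 h at 37 °C to compound titrations. Toxicity is scored from CellTiter-Glo luminescence, with DMSO as full viability and medium alone as none.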
# DT40 TDP1 no CPT: qHTS for Inhibitors of human tyrosyl-DNA phosphodiesterase 1 (TDP1): qHTS in cells in absence of CPT; DT40 Tdp1-/- hTDP1 cells, no CPT, ATP luminescence, 48 h; Potency, µM (doses to about 46.2 µM), for the others: top-dose activity change, negative = growth inhibition, actives largely listed as inhibitors; 420,000 tested, 15% active; AID 686978, 2013; also: potency is read from the fitted curve at half-maximal effect; nearly all actives have a fitted effect of over 55% in size
#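 Compound effects on proliferation are scored in DT40 Tdp1-/-;hTDP1 cells in the absence of CPT. ATP levels (CellTiter-Glo luminescence) are recorded after a ≥48 hr, 37 °C incubation.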
# ELG1 DNA repair: qHTS screen for small molecules that inhibit ELG1-dependent DNA repair in human embryonic kidney (HEK293T) cells expressing luciferase-tagged ELG1; Potency, µM (top dose mostly 46.1 µM), for inactives: at the highest dose activity change, negative = inhibition, hits mostly inhibitors; HEK293T ELG1-luciferase reporter, luminescence, 16 h; DNA damage induced by 5-fluorouridine; AID 504467, 2011; 330,000 tested, 2.3% active; also: potency is read from the fitted curve at half-maximal effect; nearly all actives have a fitted effect of over 55% in size
#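 5-Fluorouridine DNA damage + compound/DMSO, 2,000 cells/well, 16 h, 37 °C/5% CO2. ONE-Glo, 30 min RT, luminescence. Readout = decrease in reporter signal.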
# IL1B secr inh: qHTS for Inhibitors of Inflammasome Signaling: IL-1-beta AlphaLISA Primary Screen; THP-1 LPS/ATP IL-1B secretion, AlphaLISA, 16 h; hits give low values; activity change, % at 57.5 µM; 360,000 tested, 4.7% active; in the data active = activity change below about -50%; inconclusive = mostly about -30% to -49%
#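 THP-1 cells pretreated 1 hr with compounds (up to 57.5 uM final), then stimulated with LPS (250 ng/mL final) plus ATP (1.25 mM final); secreted IL-1B measured by AlphaLISA after 16 hr, decreased signal indicating inhibition.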
# TDP1 cell CPT: qHTS for Inhibitors of human tyrosyl-DNA phosphodiesterase 1 (TDP1): qHTS in cells in presence of CPT | 420,000 tested, 12% active | chicken DT40 Tdp1-/-;hTDP1 cells + 20 nM CPT, ATP luminescence, 48 h | Potency, µM (series often up to 46.2 µM), inactives show at the highest dose activity change, negative = growth inhibition, actives largely listed as inhibitors; also: potency is read from the fitted curve at half-maximal effect; nearly all actives have a fitted effect of over 55% in size
#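 Chicken DT40 Tdp1-/- cells complemented with human TDP1, 400 cells/well, exposed to compounds plus 20 nM camptothecin for at least 48 h at 37 C; viability read as ATP content by CellTiter-Glo luminescence.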
# HT1080NT lethal: qHTS for induction of synthetic lethality in tumor cells producing 2HG: qHTS for the HT-1080-NT fibrosarcoma cell line. 360,000 tested, 1.6% active. Potency, µM (titrated, usually from 46.1 µM), without a hit: top-dose activity, negative = less viability, actives largely listed as cytotoxic. HT-1080-NT fibrosarcoma viability, CellTiter-Glo ATP luminescence, 48 h. AID 686970, 2013;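 also: NT is the 2HG producing partner of a matched IDH1 knockdown line; potency is read from the fitted curve at half-maximal effect; 0% = DMSO-treated cells and -100% = media-only wells without cells; nearly all actives have a fitted effect of over 55% in size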
#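 Viability of the 2HG-overproducing fibrosarcoma line after 48 hours of compound exposure at 37 degrees C was determined by luminescence with CellTiter-Glo, and concentration-effect curves were then fitted and categorized.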
# ELG1 FLuc counter: qHTS screen for small molecules that inhibit ELG1-dependent DNA repair: Hit Confirmation in Cell-Based Luciferin Assay; Potency, µM (highest dose often 46.1 µM), without a hit: at the top dose activity change, negative = inhibition, actives largely listed as inhibitors; 350 tested, 3% active; AID 624247, 2012; cell-free firefly luciferase luminescence counter-screen, ViewLux; shares compounds with ELG1 DNA repair; also: potency is read from the fitted curve at half-maximal effect
# ELG1 unstim viab: qHTS screen for small molecules that inhibit ELG1-dependent DNA repair: Hit Confirmation with Unstimulated Viability Assay | shares compounds with ELG1 DNA repair | cell viability counter-screen, unstimulated, luminescence | Potency, µM (doses to about 45.9 µM), without a hit: top-dose activity change, negative = loss of viability, usual class: cytotoxic | 900 tested, 8% active;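 also: potency is read from the fitted curve at half-maximal effect; compound exposure lasted 16 hours before reading; nearly all actives have a fitted effect of over 55% in size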
# FLuc enzyme: qHTS screen for small molecules that inhibit ELG1-dependent DNA repair: Hit Confirmation in Biochemical Luciferin Assay | 350 tested, 10% active | shares compounds with ELG1 DNA repair | AID 624253, 2012 | Potency, µM (titrated, usually from 57.5 µM), for inactives: at the top dose activity, negative = inhibition, actives largely listed as inhibitors | purified firefly luciferase, luminescence counter-screen; also: potency is read from the fitted curve at half-maximal effect
# * marks the source's active call; other numbers are inactive results; ? = inconclusive; nt = no result shown; [ ] = remark or other dose. The list is a sample of the results. Unless noted, calls follow the shape of the dose curve; as a rule, active = well fitted curve in the direction sought with a large enough effect; inconclusive = small, poorly fitted or top-dose-only effect, or another doubt; inactive = no such curve, though single readings can be large; an effect the other way counts as inactive or inconclusive. Unless noted, % is scaled to controls: 0 for no effect and ±100 for the full control effect.
SMILES,HT1080 IDH1KD tx,DT40 TDP1 no CPT,ELG1 DNA repair,IL1B secr inh,TDP1 cell CPT,HT1080NT lethal,ELG1 unstim viab,others
CCc1noc(C)c1C(=O)OCC(=O)N(C)c1c(N)n(Cc2ccccc2)c(=O)[nH]c1=O,1%,4%,-3%,8,-5%,7%,nt,
Cc1oc(-c2ccccc2NC(=O)c2ccccc2)nc1CNC(=O)c1cccc(-n2cccn2)c1,nt,-8%,nt,nt,-16%[9.04 µM],nt,nt,
COc1cc(OC)c(C2C(C#N)=C(C)NC(C)=C2C#N)c(C(=O)O)c1,6%,2%,-8%,1,-6%,11%,nt,
C=CCn1c(C)cc(C(=O)COC(=O)c2n[nH]c(=O)c3ccccc23)c1C,-16%,?,?,8,?,-2%,-10%,
O=C(NC1CC(=O)N(c2ccc(F)cc2)C1)C1CC1 (stereo not given),nt,?,nt,nt,-3%,nt,nt,
CC(=O)c1cc2c(cc1NC(=O)CSc1nc3ccccc3o1)OCO2,?,-27%,?,0,-19%,21%,10%,ELG1 FLuc counter=67%;FLuc enzyme=4%
COc1ccc(CNc2ncncc2-c2c(C)noc2C)c(OC)c1,nt,5%,nt,nt,3%,nt,nt,
COc1ccc(C(c2nnnn2CCc2ccccc2)N2CCN(C)CC2)cc1OC (stereo not given),-2%,-3%,-4%,-7,-12%,9%,nt,
COc1ccc(/C=C2\SC(=O)N(CCNC(=O)C3CCN(S(=O)(=O)c4cccs4)CC3)C2=O)cc1,1%,-27%,?,23,?,3%,nt,
O=C1CCc2cc(NS(=O)(=O)c3ccccc3)cc3c2N1CC3,4%,-19%,28%,14,7%,-8%,3%,ELG1 FLuc counter=26%;FLuc enzyme=1%
CC(=O)N1CCC[C@@]2(CCN(Cc3ccccc3)C2)C1,nt,3%,nt,nt,-3%,nt,nt,
COc1ccc(NC(=O)CN(c2ccccc2C)S(C)(=O)=O)c(OC)c1,1%,16%,-5%,0,2%,17%,nt,
CC(C)C(=O)SCCCCCCC(=O)Nc1nc(-c2ccccc2)cs1,nt,nt,nt,nt,nt,nt,-4%,
Cn1c2ccccc2c(=O)c2cc(NCCCN3CCOCC3)ccc21,-3%,?,?,?,?,-2%,-4%,
